A selection: hits, their analogues and other compounds. The true share with any hit is near 14%.
Pf growth 96h: P. falciparum growth inhibition at 96 hour, primary screen for plastid delayed-death inhibitors. P. falciparum luciferase reporter growth, 96 h. Potency, µM (highest dose often 28.7 µM), inactives show at the highest dose activity change, negative = inhibition, usual class: inhibitors. actives 6.9% (n = 320,000). AID 504834; note: potency is the fitted concentration of half-maximal effect
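Erythrocytes infected with luciferase-expressing P. falciparum were dispensed at 2% hematocrit and 0.05% parasitemia (final), then incubated with compounds 96 hours at 37 C in 5% CO2. Luminescence after detection reagent addition reported growth.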
Pf growth 48h: inhibits P. falciparum growth in the first generation, 48 h; Potency, µM (top dose mostly 28.7 µM), without a hit: at the top dose activity change, negative = inhibition, usual class: inhibitors; P. falciparum luciferase growth in erythrocytes, 48 h; actives 5.9% (n = 310,000); note: potency is the fitted concentration of half-maximal effect
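Luciferase-expressing P. falciparum in infected erythrocytes (2% hematocrit, 0.1% parasitemia final) in RPMI 1640/0.5% Albumax were exposed to compound for 48 hours at 37 C, 5% CO2; growth read as luminescence.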
HCMV antiviral: inhibitors of human cytomegalovirus | HFF cells, HCMV-luciferase reporter, 72 h; hits give low values | activity change, negative = inhibition, % at 57.5 µM | actives 4.5% (n = 410,000) | AID 1259415; in the data active = activity change below about -60%; inconclusive = no clear call, values can overlap the other calls; inactive = above about -39%
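Human foreskin fibroblasts infected with luciferase-reporter HCMV at MOI 1 PFU/cell, compounds at two doses. Luciferase measured 72 h post infection; normalized to buffer-only basal and Salinomycin (10uM) controls.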
Giardia FBPA inh: blocks Giardia fructose-bisphosphate aldolase activity; A8B2U2; Potency, µM (highest dose often 59.6 µM), without a hit: at the highest dose activity, negative = inhibition, hits mostly inhibitors; actives 0.71% (n = 290,000); purified Giardia FBPA; note: potency is the fitted concentration of half-maximal effect; nearly all actives have a fitted effect of over 55% in size
Target sequence (A8B2U2 whole entry, looked up): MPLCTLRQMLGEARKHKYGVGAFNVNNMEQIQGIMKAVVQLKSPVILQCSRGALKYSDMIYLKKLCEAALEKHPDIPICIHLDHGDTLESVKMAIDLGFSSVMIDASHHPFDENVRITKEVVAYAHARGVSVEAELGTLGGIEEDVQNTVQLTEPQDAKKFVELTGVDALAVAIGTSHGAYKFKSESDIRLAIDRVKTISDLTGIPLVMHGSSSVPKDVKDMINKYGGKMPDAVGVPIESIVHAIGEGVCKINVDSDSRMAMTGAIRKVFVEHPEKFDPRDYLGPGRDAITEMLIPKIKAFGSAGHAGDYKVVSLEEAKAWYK
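40 nM FBPA preincubated 10 min at RT with compound (up to 57.5 uM final), then substrate plus GAPDH/TPI/NAD/arsenate coupling and diaphorase/resazurin added. Fluorescence read after 20 min at RT, 525/598 nm.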
Sm TGR inh: S. mansoni TGR enzyme inhibition; Q962Y6; purified TGR, DTNB reduction, TNB absorbance 405 nm; Potency, µM (titrated, usually from 114 µM), for inactives: top-dose activity change, negative = inhibition, actives largely listed as inhibitors; actives 3% (n = 360,000); AID 485364; note: potency is the fitted concentration of half-maximal effect; nearly all actives have a fitted effect of over 60% in size
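Kinetic colorimetric format: TGR-catalysed, NADPH-driven DTNB reduction monitored via TNB absorbance. Enzyme dispensed at 20 nM; compound exposure 15 min at room temperature before reaction start.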
Active calls of the source: *; i = inactive; ? = inconclusive; · = not tested or not shown; [ ] = dose if it differs, or a comment. Unless noted, calls come from the whole dose curve; as a rule, active = well fitted curve in the direction sought with a large enough effect; inconclusive = small, poorly fitted or top-dose-only effect, or another doubt; inactive = no such curve, though single readings can be large; an effect the other way counts as inactive or inconclusive. % is set by controls: 0 for no effect and ±100 for the full control effect.

SMILES	Pf growth 96h	Pf growth 48h	HCMV antiviral	Giardia FBPA inh	Sm TGR inh
Cc1ccc(N(C(=O)c2sc(C)nc2C)C(C(=O)NCc2ccco2)c2ccccc2)cc1 (centres undefined)	?	?	?	-1%	-12%
O[Si](CCCN1CCCCC1)(c1ccc(F)cc1)C1CCCCC1 (centres undefined)	0.1µM*	0.093µM*	-18	3%	-12%
COc1ccc(-c2oc3ccc(-c4cc(OC)c(OC)c(OC)c4)cc3c2-c2ccc(OC)cc2)cc1	·	·	-6	·	·
O=C(c1cc2cc(Cl)ccc2[nH]1)N1CCCCC1	4%	20%	46	-1%	0%
O=C(Oc1c(Cl)cc(Cl)c2ccccc12)N1CCCC1	?	?	-22	1%	?
COc1ccc(S(=O)(=O)N2CCCCC2)cc1NC(=O)c1ccc(Cl)nc1	?	15µM*	52	·	-15%
COc1ccc(-n2c(SCC(=O)N(C)c3ccccc3)nc3c([nH]c4ccccc43)c2=O)cc1OC	4.7µM*	8.3µM*	29	4%	-23%
NS(=O)(=O)c1ccc(NC(=S)NCC2CCCO2)cc1 (centres undefined)	?	8%	-26	-2%	-17%
COc1ccc(OCC(=O)Nc2cc(S(=O)(=O)N3CCCC3)ccc2Cl)cc1	0%	18%	-38	·	-1%
O=C(Cn1cc2c(n1)CCCCC2)NC1CCN(Cc2ccccc2)CC1	12µM*	·	-33	0%	-1%
NC(=O)c1cc[n+](CC2=C(C(=O)[O-])N3C(=O)[C@@H](NC(=O)Cc4cccs4)[C@@H]3SC2)cc1	-13%[12.8 µM]	-12%[12.8 µM]	·	-10%[21.7 µM]	·
CN(C)CCNc1ccc2ncn3c4ccc(O)cc4c(=O)c1c23	·	·	-93*	·	·
NS(=O)(=O)c1ccc(CCNC(=O)CN2CCC(Cc3ccccc3)CC2)cc1	-13%	?	-76*	-1%	-9%
COc1cc(NC(=O)CSc2nnc(C)n3c2cc2oc(C)cc23)cc(OC)c1	·	·	8	·	0%
C/C(N)=C(/C#N)C(=O)CSc1nnc(Nc2ccccc2)s1	7%	63%	1	-15%	18%
CCOc1cc(Br)c(C(=O)O)cc1OCC	5%[5.75 µM]	0%	-23	-7%	26%
CN1Cc2c(N3CCOCC3)nc(SCc3ccccc3)c(C#N)c2CC1(C)C	6%	0%	-21	-18%	12%
Cc1ccc2nc(CSc3nnc(NC(=O)COc4ccccc4F)s3)cc(=O)n2c1	·	·	-12	·	-4%
Cc1ccc(C)c2[nH]c(=O)c(CN(CC3CCCO3)C(=S)NCc3ccco3)cc12 (centres undefined)	?	?	0	-7%	28µM*
Cc1nn(-c2ccc(C(F)(F)F)cn2)c(C)c1Oc1ccccc1O	8.3µM*	·	-23	9%	-2%
C/C(=N\NC(=O)c1ccc(C)cc1C)c1ccc2c(c1)OCO2	3.7µM*	10µM*	-16	1%	-4%
CCOc1ccc(NS(=O)(=O)c2ccc(C(=O)N3CCCC(C)C3)cc2)cc1 (centres undefined)	?	?	-63*	·	2%
Cc1noc(C)c1NC(=O)N(C)C[C@H]1OCc2cnnn2CCCC(=O)N([C@H](C)CO)C[C@H]1C	·	·	11	·	·
NC(=O)c1cc2ccncc2c2ccccc12	8%	17%	-99*	3%	-14%
C[C@H](NC(=O)c1[nH]cnc1C(=O)Nc1ccc(CNC(=O)OC(C)(C)C)cc1)C(=O)OC(C)(C)C	9.3µM*	13µM*	32	?	0%
SMILES	Pf growth 96h	Pf growth 48h	HCMV antiviral	Giardia FBPA inh	Sm TGR inh
COC(=O)[C@@H](Cc1c[nH]c2ccccc12)NCc1cccc(B(O)O)c1	·	·	6	·	·
Cc1cc(C(F)(F)F)nc2c(Cl)c(C(C)(C)C)nn12	58%	3%	-2	1%	8%
OC(COCCOc1ccc(Br)cc1)CN1CCN(Cc2ccccc2)CC1 (centres undefined)	?	-14%	-101*	-10%	1%
O=[N+]([O-])c1ccccc1CNCCO	117%	35%	-16	·	-18%
N#Cc1c(NCCN)nc(NCc2ccccc2)c2c1CCN(Cc1ccccc1)C2	70%	9.3µM*	·	?	-10%
COc1ccc(S(=O)(=O)Nc2ccc(Nc3ccccc3)cc2)cc1	·	·	-70*	·	·
COc1ccc(S(=O)(=O)Cc2ccc(C(=O)NCc3ccccn3)o2)cc1	?	·	10	-1%	35µM*
O=C(/C=C/c1ccco1)N(Cc1cccc(Cl)c1)C1CCS(=O)(=O)C1 (centres undefined)	?	?	23	-1%	2.8µM*
O=C(Cc1ccccc1)NC1CCN(Cc2ccccc2)CC1	-18%	2%	-62*	-3%	56%
COc1ccc(C(=O)/C=C/c2ccc(OC)c(Cn3nnc4ccccc43)c2)cc1	0.1µM*	?	?	3%	-6%
CCCS(=O)(=O)c1nc(S(=O)(=O)c2ccc(C)cc2)c(N2CCCCC2)s1	·	·	-28	·	·
O=C(Nc1ccccn1)c1ccc(S(=O)(=O)c2ccc(Cl)cc2)cc1	36%	?	-64*	-3%	-5%[57.1 µM]
O=C(C1=C[C@@H](c2ccc(C(F)(F)F)cc2)C[C@@H](OCc2ccc(CO)cc2)O1)N1CCN(Cc2ccccc2)CC1	?	?	-6	-5%	35µM*
CCCCNC(=O)CSc1nc2cc3c(cc2c(=O)n1CCC(=O)NCCc1ccc(OC)c(OC)c1)OCO3	39%	-1%	-11	4%	-1%
Cc1ccc(S(=O)(=O)NNC(=O)C(O)(c2ccccc2)c2ccccc2)cc1	2.1µM*	11%	?	2%	0%
CC(=O)c1ccc(NC(=S)Nc2cccc3cnccc23)cc1	2.6µM*	1.9µM*	-22	2µM*	20µM*
CCCCNC(=O)c1cnc2c(-c3ccc(OCC)c(OCC)c3)c(C)nn2c1-c1ccccc1	·	·	-1	·	2%
COc1cc(NC(=O)COn2nnc3ccc(S(C)(=O)=O)cc32)cc(OC)c1	?	-3%	-68*	5%	35%
CS(=O)(=O)c1ccc(-c2nnc(NC(=O)c3ccc(S(=O)(=O)N4CCCC4)cc3)o2)cc1	7.4µM*	13µM*	-23	·	-3%
CCOC(=O)C(C)n1nc(/C=C/c2ccccc2)ccc1=O (centres undefined)	?	?	100	1%	-27%
Cc1nnc(SCc2nnc(-c3cccs3)o2)n1Cc1ccccc1	?	i	-7	14%	1%
O=C(Nc1nnc(-c2ccccc2)s1)c1ccccc1F	83%	116%	71	-29%	13%
CCOC(=O)C1CCCN(C(=O)c2cc3nc(-c4cccc(OC)c4)cc(C(F)(F)F)n3n2)C1 (centres undefined)	·	12µM*	40	-2%	-18%

Bioassay records from PubChem BioAssay.
